In ChEMBL document CHEMBL4513149, “CO-ADD screening of MMV (CH) - MMV compounds” (2021):
Entries with a potency or affinity are not part of this list.

Key:
Staphylococcus aureus = conditions: Concentration 20 uM; ASSAY_TEST Inhibition of Bacterial Growth; detection method Absorption (OD600); MEDIA CAMHB; plate type 384well; NBS; CORNING #3640; time 18 hr
Escherichia coli = conditions: Concentration 20 uM; ASSAY_TEST Inhibition of Bacterial Growth; detection method Absorption (OD600); MEDIA CAMHB; plate type 384well; NBS; CORNING #3640; time 18 hr

Structure (SMILES) | Inhibition (Staphylococcus aureus) | Inhibition (Escherichia coli)
CCOC(=O)c1cc(-c2csc(Nc3c(C)cc(C)cc3C)n2)on1 | 5.55% | 5.47%
Cl.NCC(c1cccs1)S(=O)(=O)c1ccccc1 (stereo not drawn) | 11.05% | -0.69%
COc1ccc(Oc2ccc([C@@H](C)N(C)c3ncc4c(N)nc(N)nc4n3)cc2)cc1 | 53.21% | 13.92%
CC1(COc2ccc(N3CCC(Oc4ccc(OC(F)(F)F)cc4)CC3)cc2)Cn2cc([N+](=O)[O-])nc2O1 (stereo not drawn) | 13.25% | 11.79%
CS(=O)(=O)c1ccc(C(=O)N(CC2CCCO2)c2nc3ccccc3s2)cc1[N+](=O)[O-] (stereo not drawn) | 17.15% | 7.54%
Clc1ccc(Cl)c(CO[C@H]2CCCC[C@@H]2n2ccnc2)c1 | 22.53% | 7.4%
CCCNC(=O)N1CCC2(CC1)CC(=O)c1cc(C)ccc1O2 | 20.33% | 10.17%
COc1cc2ncnc(NC3CCN(Cc4ccccc4)CC3)c2cc1OC | 7.78% | -0.93%
Cc1nc(-c2ccccn2)nc(NCCc2ccc(S(C)(=O)=O)cc2)c1Cl | 4.78% | -2.55%
CN1CCN(c2cc(-c3ccc(F)cc3)nc(-c3ccncc3)n2)CC1 | 17.93% | -5.05%
CNC(=O)CNc1nc(-c2ccccn2)nc2scc(-c3ccccc3)c12 | 11.27% | 6.67%
O=C(Nc1ccc(F)c(-c2nc3cc(-c4ccccc4)cnc3[nH]2)c1)N1CCCC1 | 13.16% | -0.3%
N=C(N)c1ccc(-c2cc(-c3ccccc3)on2)cc1 | 23.63% | 12.9%
COc1cccc(-c2cc3c(Nc4cccnc4)nccc3[nH]2)c1 | 13.42% | -3.86%
COc1ccc(N(CCc2cccc(C)n2)C(C)=O)cc1 | 18.62% | 6.06%
O=C(C(Cc1c[nH]c2ccccc12)NS(=O)(=O)c1ccc(Cl)cc1)N1CCCCC1 (stereo not drawn) | 2.32% | 4.17%
CC(C)(C(=O)Nc1ccc(F)cc1)n1cc(-c2ccccc2F)cn1 | 21.36% | 9.99%

Structure (SMILES) | Inhibition (Staphylococcus aureus) | Inhibition (Escherichia coli)
CS(=O)(=O)N1CCC(Cn2nc(Cc3cccc4ccccc34)c3c(N)ncnc32)CC1 | 11.53% | 3.3%
COC(=O)c1cccc2oc(-c3cccc(OC)c3NC(=O)c3cc(-c4ccccc4)on3)nc12 | 11.44% | 4.98%
O=C(NCCc1ccccc1)c1cc(-c2cccnc2)cnc1NCC1CC1 | 6.31% | 1.84%
Cc1cccc(NC(=O)c2cc(S(=O)(=O)N(C)c3ccc(F)cc3)ccc2Cl)n1 | 12.32% | 7.88%
Cc1ccc(S(=O)(=O)Nc2ccc(CN3CCN(C(=O)c4cccc(C#N)c4)CC3)cc2)cc1 | 8.99% | 3.52%
O=S(=O)(c1ccc(Cl)cc1)N1CCN(C(=S)NCc2ccco2)CC1 | 6.19% | -1.38%
COC(=O)C1=C(C)NC(C)=C(C(=O)OC(C)C)C1c1cccc2nonc12 (stereo not drawn) [ISRADIPINE] | 3.78% | -1.04%
Cc1cc(C)n(-c2ccc(NC(=O)C3CCN(Cc4cnc(C)s4)CC3)cc2)n1 | 16.08% | 3.68%
COc1cc(-c2cc(-c3ccc(S(C)(=O)=O)cc3)cnc2N)ccc1O | 12.87% | 6.84%
O=C1COCc2ccc(Br)cc2N1Cc1ccc(C(F)(F)F)cc1 | 12.84% | 10.17%
NCC(=O)N1CCn2c(nc(-c3ccccc3)c2Nc2ccc3c(c2)OCO3)C1 | 11.35% | -1.15%
CS(=O)(=O)Cc1nc2ccccc2oc1=O | 30.23% | 5.17%
CC[C@H](CO)NCCN[C@H](CC)CO.Cl.Cl | 13.87% | -1.24%
CN1CCN(c2nccc3nc(-c4ccc(F)c(F)c4)[nH]c23)CC1 | 17.33% | 8.63%
Cc1ccc2[nH]c(C3CCCNC3)c(-c3ccncc3)c2c1.Cl.Cl (stereo not drawn) | 42.59% | 2.54%
CC(C)C(NC(=O)Cc1cccc2ccccc12)C(=O)Nc1cccc(C#N)c1 (stereo not drawn) | 17.14% | 6.32%
c1ccc(Oc2ccc(-c3cncc(-c4ccc5[nH]ccc5c4)n3)cc2)cc1 | 11.46% | 11.21%
